Compounds with a hit are over-represented: about 8.8% of the library has one in this group of screens.
HPGD block: blocks human HPGD enzyme activity. purified HPGD, NADH fluorescence kinetic, PGE2 substrate. Potency, µM, without a hit: top-dose activity change, negative = inhibition, most hits filed as inhibitors. P15428. hit rate 4.3% among 150,000; further: on the % scale 0 is the no-effect control and ±100 the full control effect
Target sequence (P15428 whole entry, looked up): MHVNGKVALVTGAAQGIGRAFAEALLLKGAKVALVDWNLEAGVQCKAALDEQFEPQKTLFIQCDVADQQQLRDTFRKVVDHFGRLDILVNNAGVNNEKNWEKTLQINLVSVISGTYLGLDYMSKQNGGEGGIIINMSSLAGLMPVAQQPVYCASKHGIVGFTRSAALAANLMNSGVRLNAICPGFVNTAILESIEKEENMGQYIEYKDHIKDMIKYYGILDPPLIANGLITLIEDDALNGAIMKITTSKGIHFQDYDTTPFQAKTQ
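20 nM HPGD preincubated 15 min at room temperature with compound in 50 mM Tris-HCl pH 8, 0.01% Tween 20. Started with 1 mM NAD+ and 30 uM prostaglandin E2; NADH fluorescence (360/450 nm) read 5 times over 30-s intervals, last minus first.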
HTT ATP protect: protects HTT-Q103 PC12 cells, measured by ATP | hit rate 0.14% among 230,000 | Potency, µM (top dose mostly 56.4 µM), for the others: cytoprotection (ATP increase), most hits filed as activators | PC12 HTT-Q103 induced, cytoprotection, ATP luminescence, 40 h | AID 1471; active means well fitted curve in the direction sought with a large enough effect; inconclusive means small, poorly fitted or top-dose-only effect, or another doubt; inactive means no such curve, though single readings can be large; an effect the other way counts as inactive or inconclusive; further: % of control where 0% means no effect; nearly all actives have a fitted effect of over 45% in size
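Readout: ATPlite luminescence (ATP level). Model: stable PC12, inducible Htt exon1 Q103-GFP. Inducer: tebufenozide, 100 nM final. Compounds: dose series. No G418 in medium.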
ALDH1A1 block: blocks purified human ALDH1A1 activity; P00352; Purified ALDH1A1, NADH fluorescence, propionaldehyde substrate; Potency, µM (series often up to 75.3 µM), for inactives: at the highest dose activity, negative = inhibition, usual class: inhibitors; hit rate 7.3% among 220,000;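 further: plate controls were no enzyme wells and a reference inhibitor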
LMNA splice mod: LMNA splicing modulation. Potency, µM (doses to about 46.1 µM), for inactives: top-dose ratio change, negative = inhibition, usual class: inhibitors. hit rate 0.01% among 200,000. HeLa LMNA splicing GFP/RFP minigene ratio, 48 h; active means well fitted inhibition curve with a large enough effect in the signal ratio, with a control signal flat, not every such curve was filed as active; inconclusive means small, poorly fitted or top-dose-only effect, or effect the other way, or a change in a side signal; the % refers to the signal ratio; further: on the % scale 0 is the no-effect control and ±100 the full control effect
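S3 HeLa cells stably expressing lamin A-EGFP splicing minigene plus DsRed2, 600 cells/well, 48 h compound exposure at 37C. Laser-scanning cytometry; analysed as GFP (500-530 nm)/RFP (575-640 nm) total intensity ratio; 0.5% DMSO vehicle.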
HTT aggregate: mutant huntingtin aggregation inhibition; hit rate 1.1% among 220,000; PC12 HttQ103-GFP aggregates, Acumen cytometry, 40 h; Potency, µM (doses to about 46.1 µM), for the others: top-dose activity change, negative = inhibition, hits mostly inhibitors; active means well fitted curve in the direction sought with a large enough effect; inconclusive means small, poorly fitted or top-dose-only effect, or another doubt; inactive means no such curve, though single readings can be large; an effect the other way counts as inactive or inconclusive; further: on the % scale 0 is the no-effect control and ±100 the full control effect; nearly all actives have a fitted effect of over 60% in size
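Inducible Q103 Huntingtin exon 1–GFP PC12 line, 1500 cells/well in phenol red free DMEM with 5% equine and 5% calf serum. Tebufenozide 100 nM induced expression; compounds titrated; aggregates quantified by cytometry.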
* hit, by the source's call; ? = inconclusive; . = no result shown; [ ] = another dose, or the depositor's remark. Unless noted, the call rests on the fitted dose curve; in most records, active means well fitted inhibition curve with a large enough effect (not every such curve was filed as active); inconclusive means small, poorly fitted or top-dose-only effect, or another doubt; inactive means no such curve, though single readings can be large or run the other way. Potency means the concentration at half of the fitted maximal effect.

SMILES	HPGD block	HTT ATP protect	ALDH1A1 block	LMNA splice mod	HTT aggregate
COCCN1C(=O)N[C@@H](c2ccccc2)[C@@H](C(=O)OC)[C@H]1C	-12%	-14%[10 µM]	4%[13.5 µM]	10%[9.22 µM]	.
O=C(COc1ccc(Cl)cc1Cl)NCc1ccncc1	25µM*	-12%[10 µM]	?	?	-7%
CCCCC(=O)Nc1cccc(-c2nn3c(C)nnc3s2)c1	16µM*	7%	2%	-13%	?
CC(C)N(C(=O)COC(=O)[C@@H]1CC(O)CN1S(=O)(=O)c1ccc(C(C)(C)C)cc1)C(C)C (stereo partly specified)	.	-5%	8.9µM*	-11%[46 µM]	12%
O=C(NCCCN1CCOCC1)c1sc2ccccc2c1Cl	.	-7%[10 µM]	-21%	7%[46 µM]	15%[9.22 µM]
O=C1CC2(CCCC2)CC(=O)N1CCNCC1COc2ccccc2O1 (stereo unspecified)	.	-19%	28µM*	.	.
O=C(CCS(=O)(=O)c1ccc(Cl)cc1)NCCc1c[nH]c2ccccc12	.	-26%	28µM*	-14%[46 µM]	12%
CCn1c(=O)c(C(=O)NC(C)C)c(O)c2ccccc21	-17%	-1%	13µM*	-22%	?
CC(C)C1OC2c3cccc4cccc(c34)C2N1c1ccccc1 (stereo unspecified)	-7%	9%[10 µM]	25µM*	-11%	-11%
O=C(CN1C(=O)C2(SCC(=O)N2c2ccc(F)c(F)c2)c2ccccc21)Nc1cccc(Cl)c1 (stereo unspecified)	.	.	.	-22%[46 µM]	.
CCOC(=O)OCC1OC(c2ccccc2)C=CC1Oc1cccc(N(C)C)c1 (stereo unspecified)	.	-5%[10 µM]	5%[13.5 µM]	.	.
C=CCC1C=CC(Oc2ccc(OC)cc2)C(CO)O1 (stereo unspecified)	.	10%[10 µM]	8%[13.5 µM]	.	.
Cc1ccc2occ(CN3CCN(Cc4ccccc4)CC3)c(=O)c2c1	-7%	-6%	?	2%[0.0737 µM]	11%
COc1cccc(-n2ccn(CC(=O)Nc3ccccc3F)c(=O)c2=O)c1	.	.	.	9%[46 µM]	.
CC1(C)CC(=O)c2sc(NC(=O)c3cccs3)nc2C1	-8%	-31%[1.9 µM]	16µM*	-9%	-1%
CC(C)(C)C(=O)Nc1ccc(Sc2ccc([N+](=O)[O-])cc2)cc1	8.9µM*	0%[10 µM]	5%	-17%	?
CCCCCCCCSc1nnc(CSc2nc3nc(C)cc(C)n3n2)o1	-21%	-40%	0%	10%	22µM*
CCOC(=O)c1sc2nc(CSc3ccccc3)nc(NCCN(C)C)c2c1C	.	3%[10 µM]	-8%	.	4%
COc1ccccc1-n1c(SCC(=O)NC(C)(C)C)nnc1-c1ccco1	16µM*	10%[10 µM]	-5%	-13%	-7%
Cc1nc2sc(C(=O)O)c(N)c2c2c1COC(C)(C)C2	-13%	-7%[0.074 µM]	14µM*	-7%	-6%
O=[N+]([O-])c1cccc(C(=S)N2CCN(c3ccccc3F)CC2)c1	.	.	22µM*	?	4%
O=C1C(Cl)=C(N2CCC(C(=O)O)CC2)C(=O)c2ccccc21	.	-4%[10 µM]	.	.	10%[9.22 µM]
CCOC(=O)c1c(N)sc2c1C1CCN2CC1	.	-9%[0.074 µM]	-10%	3%	-4%
CC/C(=N\NC(=O)c1ccc(-c2ccccc2)cc1)C12CC3CC(CC(C3)C1)C2	-25%	6%	13µM*	2%	-12%
CCOC(=O)c1csc(NC(=O)c2ccc(C#N)cc2)n1	.	-27%	-8%	-8%[46 µM]	-14%
SMILES	HPGD block	HTT ATP protect	ALDH1A1 block	LMNA splice mod	HTT aggregate
O=c1[nH]c2[nH]c(=S)[nH]c(=S)c2[nH]1	3.5µM*	-5%[10 µM]	?	.	.
NC(=O)CN1C(=O)/C(=c2\sc3nc(=O)c(Cc4ccccc4)nn3c2=O)c2ccccc21	.	10%[10 µM]	.	.	11%[9.22 µM]
COc1ccc(NC(=O)/C=C/c2ccc(Br)o2)cn1	.	-7%	22µM*	.	5%
COc1ccccc1NS(=O)(=O)c1cc(NC(=O)C(C)C)ccc1N1CCCCC1	.	-9%	9.5µM*	.	-7%
Cc1ccc(C(NC(=O)N2CCCC2)C(Cl)Cl)cc1F (stereo unspecified)	.	-7%	11µM*	-25%[46 µM]	-4%
COc1cc2c3nnc(-c4ccc(F)cc4)c-3cn(Cc3cccc(C)c3)c2cc1OC	-6%	0%[10 µM]	2%	-12%	-22%
CCCc1cc(O)c2c(C)cc(=O)oc2c1	-15%	24%[10 µM]	16µM*	-18%	?
CC1(C)CC(=O)C(C=NCCN2CCN(CC(=O)Nc3ccccc3)CC2)=C(O)C1	-8%	.	?	-6%	35%
COc1ccc(-c2nnc(SCC(=O)NCCc3ccccc3)nc2-c2ccc(OC)cc2)cc1	.	.	.	10%[46 µM]	.
COc1ccc(N2C(=O)CC(N3CCC(c4nc5ccccc5[nH]4)CC3)C2=O)cc1 (stereo unspecified)	2%	-14%	?	7%	?
COC(=O)C1CCN(c2csc3ccc(C)cc3c2=O)CC1	.	.	.	-2%[46 µM]	.
O=C(NCc1cccs1)C1CCCN(S(=O)(=O)c2cccs2)C1 (stereo unspecified)	-10%	-2%	0%	-1%	-15%
O=c1[nH]c(=O)n(CCO)c2nnn(Cc3ccccc3)c12	28µM*	0%	-9%	-10%	-3%
COc1ccc(Cn2cc([N+](=O)[O-])nc2C)cc1[N+](=O)[O-]	.	24%[10 µM]	.	.	9%[9.22 µM]
CC(CCc1ccccc1)NC(=O)C1CCN(C(=O)c2sccc2-n2cccc2)CC1 (stereo unspecified)	-9%	7%	0.35µM*	-2%	-14%
N/C(Cc1cccc2ccccc12)=N\OC(=O)Cc1cccs1	28µM*	-1%[0.074 µM]	?	?	-6%
CC(C)C[C@@H](CC(=O)N[C@@H](CCC(=O)O)CC(=O)O)NC(=O)[C@@H]1CCCC[C@H]1NC(=O)C[C@@H](NC(=O)C[C@H](Cc1c[nH]c2ccccc12)NC(=O)[C@@H]1CNCC[C@H]1N)C(C)C	-7%	7%[1.9 µM]	10%	.	.
CCc1ccccc1NC(=S)NCC1CCN(c2ccc(OC)cc2)C1 (stereo unspecified)	.	-4%[10 µM]	.	.	-10%[9.22 µM]
COC(=O)c1cc2c(-c3ccccc3)c(C)c3ccccn3c-2c1C(=O)OC	-13%	-6%	20µM*	?	8%
CC(C)N=C(N)/N=C(\N)Nc1ccc(Cl)cc1	0%	-4%[40.3 µM]	5%[20.9 µM]	?	10%[20.6 µM]
COc1cc(Cl)c(NS(=O)(=O)c2ccc3c(c2)CC(C)N3C(=O)C2CCC2)c(OC)c1 (stereo unspecified)	.	.	.	-3%[46 µM]	.
O=C(Nc1ccccc1)c1[nH]ncc1[N+](=O)[O-]	-19%	-6%	0%	-8%	11%
